Only some compounds are listed: those with a hit (about 1.6% of all), similar ones and a draw of the others.
Peg3 imprint: induces erasure of genomic imprints in mouse ES cells; mouse ES Peg3-LacZ reporter, beta-gal luminescence, 40 h; Potency, µM (series often up to 60.7 µM), for the others: top-dose activity change, positive = activation, most hits filed as activators; actives 0.02% (n = 110,000)
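Readout: BetaGlo luminescence (5 min, room temp) for LacZ from the normally silent maternal Peg3 allele in female Peg3LacZ-Neo ES cells. Cells 300/well, 40 h, 37C, 5% CO2. Data normalized per plate to negative controls.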
p53ts 39C kill: p53ts cell cytotoxicity, nonpermissive temperature; actives 1.5% (n = 130,000); Potency, µM (series often up to 46.1 µM), for inactives: at the highest dose activity change, negative = cell killing, usual class: cytotoxic; H1299-p53A138V viability at 39C, ATP luminescence, 24 h; also: % is scaled to controls: 0 for no effect and ±100 for the full control effect; nearly all actives have a fitted effect of over 55% in size
p53ts 32C kill: cytotoxicity in p53ts cells at permissive temperature; actives 0.93% (n = 130,000); H1299-p53A138V at 32C, ATP luminescence viability, 24 h; Potency, µM (doses to about 46.1 µM), inactives show at the highest dose activity change, negative = cytotoxicity, most hits filed as cytotoxic;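 also: 0% = DMSO and -100% = full killing by reference compound; nearly all actives have a fitted effect of over 55% in size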
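ATP-content luminescence (ATPlite) read-out after 24 h compound exposure at 32C in H1299-p53A138V cells (600/well). Tested up to 46 uM. Normalized to DMSO (0%) and 100 uM tamoxifen (100% killing); Hill-fit AC50.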
An asterisk follows results filed as active; ? = inconclusive; . = no result shown; ! = a repeat was not active; [ ] = another dose, or the depositor's remark. Calls follow the shape of the dose curve; as a rule, active = well fitted curve in the direction sought with a large enough effect; inconclusive = small, poorly fitted or top-dose-only effect, or another doubt; inactive = no such curve, though single readings can be large; an effect the other way counts as inactive or inconclusive. Potency is read from the fitted curve at half-maximal effect.

SMILES	Peg3 imprint	p53ts 39C kill	p53ts 32C kill
Cc1cc(C)cc(NC(=O)CSc2oc(-c3ccccc3)nc2S(=O)(=O)c2ccccc2)c1	-15%[10.9 µM]	?	-17%
CC1CCN(c2ccc(-c3cccc(NS(=O)(=O)c4cccs4)c3)nn2)CC1	-14%[10.9 µM]	3.2µM*	10µM*
CCCn1c(NC(=O)c2ccccc2)nc2ccccc21	-21%	-13%	4%
O=C(Nc1ccc2nc(-c3ccco3)[nH]c2c1)c1ccco1	-41%	16µM*	7.9µM*
CN(C)c1nc(N)nc(CSc2nc3cc(Cl)ccc3o2)n1	-20%	10%	-9%
Cc1cc(Cl)ccc1NC(=O)Cn1nc(C)c2c(C)n(-c3ccccc3)nc2c1=O	4%[10.9 µM]	-1%	6%
CCC(C)OC(=O)/C(C#N)=C\c1ccc(-c2cccc(C(F)(F)F)c2)o1 (configuration not stated)	-9%[10.9 µM]	-4%	1%
Cc1ccccc1-c1nc2ccccc2[nH]1	.	7%	-14%
CCN(CC)c1ccc2cc(C(N)=O)c(=O)oc2c1	.	-6%	-10%
COc1cccc(-c2cc(N(C)Cc3ccco3)ncn2)c1	-84%	13µM*	?
Cc1ccc(-c2nnc(Nc3ccc(C(=O)N(C)C)cc3)c3ccccc23)cc1S(=O)(=O)N(C)C	-10%[10.9 µM]	-14%	11%
CCOC(=O)c1ccc(NC(=O)c2c(NCc3sccc3C)sc3c2CCCCC3)cc1	-8%[10.9 µM]	4%	9%
COc1ccccc1-c1cc(C(F)(F)F)nc(S(=O)(=O)CCCC(=O)NC(C)C)n1	-16%	?	?
CCC(C(=O)NC1CCCCC1)n1c(SCc2cccc(C)c2)nc2ccncc21 (configuration not stated)	-4%[10.9 µM]	10µM*	13µM*
Clc1ccc2nc(-c3ccc(N4CCOCC4)cc3)c(Nc3ccccc3)n2c1	-7%[10.9 µM]	19%	-3%
CCCCCCNC(=O)C(C(=O)OCC)C1CCCCC1 (configuration not stated)	-15%	8%	2%
COc1ccc(NC(=O)CCc2nnc3n(C)c(=O)c4sccc4n23)cc1	-7%[10.9 µM]	18%	9%
CCOC(=O)c1c(C)nc2c(C#N)cnn2c1C	-2%	6%	3%
COc1ccc(-c2nc3cnc(N4CCN(C)CC4)nc3n(C)c2=O)cc1	-17%	-8%	-8%
CCN(CC)c1ccc2cc(NC(=O)CCC(=O)O)c(=O)oc2c1	-14%	13µM*	?
Cc1cc(C)c(S(=O)(=O)Nc2ccc(-c3ccc(N4CCC(C)CC4)nn3)cc2)cc1C	-8%[10.9 µM]	39%	-15%
Nn1c(COc2ccccc2)nnc1SC(F)F	4µM*	0%	6%
O=C(CCC(=O)N1CCSc2ccccc21)Nc1ccc(Cl)cc1	-12%[10.9 µM]	?	-6%
CCNc1ncc2nc(C)c(=O)n(Cc3cccs3)c2n1	-12%	-5%	18%
Cc1ccc(CNC(=O)c2ccc(Cn3c(SCc4ccc(F)cc4)nc4cccnc43)cc2)o1	-16%[10.9 µM]	20µM*	?
SMILES	Peg3 imprint	p53ts 39C kill	p53ts 32C kill
Cc1ccc2nc(-c3ccc(S(=O)(=O)N4CCOCC4)cc3)cn2c1	-4%	20%	8%
CCOc1cccc(-c2nc3ccccc3c(=O)o2)c1	-29%[10.9 µM]	10µM*	10µM*
COc1ccc(CNC(=O)C(=O)NCC(c2cccs2)S(=O)(=O)c2cccs2)cc1 (configuration not stated)	15%[10.9 µM]	-6%	-3%
CCOc1ccc(-c2ccc(CO)o2)cc1N	-23%[10.9 µM]	?	16µM*
Cc1ccnc(NC(c2ccccc2F)c2ccc3cccnc3c2O)c1 (configuration not stated)	-10%[10.9 µM]	?	-12%
COCCCNc1ncnc2c1cnn2-c1ccc(F)cc1	-15%[10.9 µM]	10µM*	?
COc1ccccc1Nc1c2c(nc3ccc(NC(=O)/C=C/c4cccc(OC)c4OC)cc13)CCCC2	-33%[10.9 µM]	-25%	-6%
NS(=O)(=O)c1ccc(CCNc2nc3c(-c4cccc(F)c4)nnn3c3ccc(Cl)cc23)cc1	-22%[10.9 µM]	6%	-8%
COc1ccc(C(=O)Oc2c(CN3CCOCC3)cc(Cl)c3cccnc23)cc1	-31%	?	-12%
CC(=O)c1ccc(NC(=O)c2cc(C)nc3c2c(C)nn3-c2ccc(C)cc2)cc1	-7%[10.9 µM]	2%	0%
Cc1ccccc1OCCCCn1c(CCNC(=O)C(C)(C)C)nc2ccccc21	-8%[10.9 µM]	?	8%
COc1cc2c3cc1Oc1c(OC)c(OC)cc4c1[C@@H](Cc1ccc(O)c(c1)Oc1ccc(cc1)C[C@@H]3N(C)CC2)CN(C)C4	11%[10.9 µM]	16%[9.22 µM]	3%[9.22 µM]
CC[C@H](C)[C@@H]1O[C@]2(CC[C@@H]1C)C[C@H]1C[C@H](CC=C(C)[C@@H](O[C@H]3C[C@H](OC)[C@H](O[C@H]4C[C@H](OC)[C@H](O)[C@H](C)O4)[C@H](C)O3)[C@@H](C)C=CC=C3CO[C@@H]4[C@@H](O)C(C)=C[C@H](C(=O)O1)[C@@]34O)O2	.	5µM*	10µM*
CSc1cccc(NC(=O)c2ccc3c(c2)CCCN3S(C)(=O)=O)c1	-4%[10.9 µM]	?	13µM*
Cc1nc(N2CCOCC2)c2nc(-c3ccccc3)n(CCN3CCCC3)c2n1	1%	0%	1%
CCOc1cccc2c1OC(c1cc(OC)c(OC)c(OC)c1)N1N=C(c3ccc(C)o3)CC21 (configuration not stated)	.	?	11µM*
Nc1nc(N)c2nn(-c3ccc(C(=O)O)cc3)nc2n1	-6%[10.9 µM]	1%[9.22 µM]	-5%[9.22 µM]
CCCOc1ccccc1C1Oc2nc(SC)nnc2-c2ccccc2N1C(C)=O (configuration not stated)	-16%[10.9 µM]	10%	2%
Cc1nn(-c2ccccc2)c(Cl)c1C(=O)N1CCN(c2ncnc3c2cnn3-c2ccccc2)CC1	-25%	?	10µM*
Clc1ccc2nc(-c3ccccc3)[nH]c2c1	-89%	13µM*	10µM*
O=S(=O)(NCC(c1ccccc1)N1CCc2ccccc21)c1ccc(Cl)cc1 (configuration not stated)	-10%[10.9 µM]	25µM*	17%
Cc1ccccc1-c1nnc2c3ccccc3c(C)nn12	.	18%	10%
CCS(=O)(=O)N1CC(=O)N(c2cccc(C)c2C)C(C)(C(=O)NC2CCCCCC2)C1 (configuration not stated)	.	.	-6%
COc1ccc(C(=O)N2CCC3(CCCN(c4cccc(-c5ccccc5)c4)C3)CC2)cc1	.	2%	21%
COc1ccc(NC(=O)C2=C(C)Nc3ncnn3C2c2cccn2C)cc1 (configuration not stated)	5%[10.9 µM]	2%	-5%
SMILES	Peg3 imprint	p53ts 39C kill	p53ts 32C kill
Cc1sc2c(c1C)c(=O)n(Cc1ccccc1)c(=O)n2CC(=O)Nc1cccc(Cl)c1	-9%[10.9 µM]	-1%	15%
CC1=C(C(=O)O)N2C(=O)[C@@H](NC(=O)[C@@H](N)c3ccccc3)[C@@H]2SC1	-10%[16.8 µM]	.	.
CCCOC(=O)Nc1nc2ccccc2o1	.	?	10µM*
CC(=O)OC[C@@H]1O[C@H](C/C=N\O[C@@H](C)CN2CCCc3nc(C)c(C)cc32)C=C[C@@H]1OC(C)=O	.	11%[9.22 µM]	9%[9.22 µM]
Cc1ccc2cc3c(N)c(C(=O)N4CCOCC4)sc3nc2c1	-80%	?	?
CN(C)S(=O)(=O)c1ccc(NC(=O)C2COc3ccccc3O2)cc1 (configuration not stated)	-24%	-3%	-3%
O=c1cc2nc(-c3ccccc3F)nc(SCc3ccc(Br)cc3)n2[nH]1	7%[10.9 µM]	-15%	23%
COc1ccc(C(=O)Nc2cc(OC)cc(OC)c2)cc1	-85%	?	13µM*
Cc1cc(C(=O)CN2C(=O)c3ccccc3S2(=O)=O)c(C)n1CC1CCCO1 (configuration not stated)	-91%	1µM*	2.5µM*
COc1ccc(NC(=O)C2CCCN(c3nnc(C)c4c(C)n(-c5ccccc5)nc34)C2)cc1Cl (configuration not stated)	-15%[10.9 µM]	10µM*	?
COC(=O)c1ccc(Nc2nc(-c3ccc(C)cc3)nc3ccccc23)cc1	-23%[10.9 µM]	13µM*	?
O=C(Nc1ccccc1)Nc1ccccc1	-70%	?	?

Bioassay records: PubChem, National Center for Advancing Translational Sciences (NCATS)
